Experimental findings from PubChem BioAssay (NCATS) are described below.

Results filed as inconclusive are left out. Values without a mark were called inactive. Calls of active or inactive are those of the source. Calls follow the shape of the dose curve; as a rule, active = well fitted inhibition curve with a large enough effect; inconclusive = small, poorly fitted or top-dose-only effect; inactive = flat fitted curve, though single readings scatter.
Potency is read from the fitted curve at half-maximal effect.

This test has as its system Zika virus NS2B-NS3 protease. The test can be described thus: Primary screen GU AMC qHTS for Zika virus inhibitors (AID 1347154). Also: nearly all actives have a fitted effect of over 70% in size.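 As to activity change, negative = inhibition: 0% = no-inhibitor control and -100% = no-enzyme control.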 The settings on record: Zika NS2B-NS3 unlinked protease, AMC fluorogenic substrate; series mostly up to 54.1 µM; activity change, negative = inhibition: at the top concentration. The gist of the method:
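Unlinked Zika NS2B hydrophilic domain/NS3 protease domain noncovalent complex (25 nM final) in 10 mM Tris-HCl pH 8.0, 0.01% Tween 20, with AMC peptide substrate. Fluorescence (ex 340, em 450 nm) change over 15 min, room temperature; percent inhibition fitted to 4-parameter Hill equation.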
(In general: In qHTS, concentration-response curves come from the screen itself.)
For `C[C@]12CCC(=O)C=C1CC[C@@H]1[C@@H]2CC[C@]2(C)C(=O)CC[C@@H]12`, the Potency entry was “inactive”.

As for `C[C@](O)(CS(=O)(=O)c1ccc(F)cc1)C(=O)Nc1ccc(C#N)c(C(F)(F)F)c1`, the “activity change, negative = inhibition” value is 5.15%.

`C[C@]12Cc3cn[nH]c3C[C@@H]1CC[C@@H]1[C@@H]2CC[C@@]2(C)[C@H]1CC[C@]2(C)O`: the “activity change, negative = inhibition” value is -3.31%.

Regarding `CN1CC[C@]23c4c5ccc(O)c4O[C@H]2[C@@H](O)CC[C@H]3[C@H]1C5`, the “activity change, negative = inhibition” value was 1.5% [at 104 µM].

Take `O=C(Nc1ccc(Br)cc1)c1cc(Br)cc(Br)c1O`: the Potency is 35.5 µM (active).

With `Clc1cccc(SC2CCNCC2)n1`, the Potency result is “inactive”.

On to `CC(Cc1ccccc1)NCCn1cnc2c1c(=O)n(C)c(=O)n2C` (stereo not given), for which the “activity change, negative = inhibition” value is 3.04% [at 104 µM].

`CCCOC(=O)c1cncn1C(C)c1ccccc1` (stereo not given): the “activity change, negative = inhibition” value was 2.26%.

Take `Nc1ccccc1`: the “activity change, negative = inhibition” value is -1.4%.

For the molecule `Clc1ccccc1N1CCNCC1`, the “activity change, negative = inhibition” value is 0.141%.

`CCN(CC)CCc1c[nH]c2ccccc12`: the “activity change, negative = inhibition” value is 1.32% [at 194 µM].

For `Oc1ccc(Cl)cc1`, the “activity change, negative = inhibition” value was -0.917%.

For `O=C1CN=C(c2ccccc2)c2cc([N+](=O)[O-])ccc2N1`, the “activity change, negative = inhibition” value is -4.17%.

As for `c1ccc(N2CCNCC2)cc1`, the “activity change, negative = inhibition” value was 7.67%.

Turning to `CNCC(=O)c1ccc(O)c(O)c1`, the “activity change, negative = inhibition” value was -3.66%.

Turning to `CC(=O)NC1CCSC1=O` (stereo not given), the “activity change, negative = inhibition” value is -1.21%.

For the molecule `CC(C)(C)NCC(O)c1cc(Cl)c(N)c(C(F)(F)F)c1` (stereo not given), the “activity change, negative = inhibition” value is 6.22%.

Take `COc1cccc2c1C(=O)c1c(O)c3c(c(O)c1C2=O)C[C@@](O)(C(=O)CO)CC3OC1CC(N2CCOC(OC)C2)C(O)C(C)O1` (stereo not given in full): the “activity change, negative = inhibition” value is -12.7%.

Consider `C=CCC1([C@H](C)CCC)C(=O)NC(=O)NC1=O`, for which the “activity change, negative = inhibition” value was 0.0325% [at 104 µM].

With `CCN(CCO)CCn1c(Cc2ccccc2)nc2c1c(=O)n(C)c(=O)n2C`, the “activity change, negative = inhibition” value is -2.66%.
